Experimental data as given in PubChem BioAssay (EPA / NIEHS).
Calls of active or inactive are those of the source. The calls were made as follows: active = hit-call score of the fitted dose curve at least 0.9, where 1 is the maximum; inactive = score below 0.9.

Test: CEETOX_H295R_MTT_cell_viability: Viability Assessment in the CeeTox HT-H295R MTT Assay (AID 2283718);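 as to AC50: curve fitted both ways so AC50 may mark viability loss or gain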
Method: CEETOX_H295R is a cell-based, multiplexed-readout assay that uses H295R, a human adrenal gland cell line, with measurements taken at 48 hours after chemical dosing in a 96-well plate.CEETOX_H295R_MTT_cell_viability is one of 23 assay component(s) measured or calculated from the CEETOX_H295R assay. It is designed to make measurements of cell number, a form of viability reporter, as detected with […] signals by MTT cytotoxicity assay technology.The assay component endpoint CEETOX_H295R_MTT_cell_viability was analyzed with bidirectional fitting relation to DMSO as the negative control and baseline of activity. Using a type of viability reporter in the MTT cytotoxicity assay, gain or loss-of-signal activity can be used to monitor cellular processes to understand changes in proliferation. To generalize the intended target to other relatable targets, this assay endpoint is annotated to cell cycle, where the subfamily is proliferation.
Cell culture and media preparation procedures were conducted in accordance with OECD Test No. 456 guidelines, with minor modifications. H295R cells (ATCC CRL-2128) were expanded for 5 passages and frozen in batches in liquid nitrogen. Prior to the steroidogenesis assay, H295R cells were thawed and passed at least 4 times. The maximum passage was 10. Cells were maintained in a 1:1 mixture of DMEM/F12 supplemented with 5ml/L ITS+ Premix (BD Bioscience) and 12.5 ml/L Nu-Serum (BD Bioscience). After seeding cells into 96-well plates at 50-60% confluency, cells were allowed to adhere overnight. Prior to chemical testing, culture medium was replaced with 175 uL medium containing 10 uM forskolin to stimulate steroidogenesis for 48 hours. Following prestimulation, forskolin medium was replaced with medium containing test chemical solubilized in DMSO (ensuring a final concentration of 0.1% DMSO). Test chemicals were incubated for 48 hours, then the medium was removed and split into 2 vials containing approximately 75uL each, and stored at -80 C prior to hormone analysis. For steroid quantification, media samples were shipped to OpAns, LLC (Durham, NC) on dry ice, and samples were thawed to room temperature prior to liquid-liquid extraction. Steroid hormones were extracted from media samples using methyl tertbutyl ether (MTBE). An extra derivatization with dansyl chloride was included for estrogen (estrone and estradiol) detection only. Steroid hormones were separated by HPLC, eluted using a reverse phase C18 gradient with electrospray positive ionization, followed by quantification by tandem mass spectrometry (MS/MS). Data were acquired on a MassHunter Workstation Acquisition version B03.01 (Agilent Technologies, Inc.) and processed using MassHunter Quantitative Analysis for QQQ. Accuracy was determined for each hormone analyte from 3 standards to determine upper and lower limits of quantification (ULOQ and LLOQ, respectively) using a 7-point standard curve. Precision and accuracy of the extraction and quantification methods were calculated as the percent relative standard deviation (%RSD) of the spiked standards and percent spiked standard recovered, respectively. The goal was to achieve 100% accuracy (i.e., recover all spiked-in standard at quantification with minimal loss during run time) and good precision (i.e., have %RSD <15% to ensure reproducibility). Test medium was removed following chemical exposure, and cell viability was evaluated in the same wells by MTT. MTT procedures were as follows: after removal of test medium, 500 uL of 0.5 mg/ml of 3-[4,5-dimethylthiazol-2-y]2,5-diphenyltetrazoliumbromide solution was added to the cells. Following a 4-hour incubation at 37 C and 5% CO2 to allow formazan-crystal formation, the MTT solution was removed and blue formazan salt crystals were solubilized using 500uL anhydrous isopropanol with shaking for 20 minutes. Absorbance was read at 570 and 650nm using a Packard Fusion microplate reader. […]

SMILES	outcome	AC50
CCCSP(=S)(OCC)Oc1ccc(SC)cc1 (configuration not stated)	inactive	
CC(C)=CC1C(C(=O)OCc2cccc(Oc3ccccc3)c2)C1(C)C (configuration not stated)		9.92 µM (active)
Cc1cc(C(C)(C)c2ccc(O)c(C)c2)ccc1O	inactive	
OC(Cc1ccccc1Cl)(Cn1cncn1)C1(Cl)CC1 (configuration not stated)	inactive	
CC(C)(C)c1ccccc1O	inactive	
Cc1ccccc1OP(=O)(Oc1ccccc1C)Oc1ccccc1C	inactive	
CCOCn1c(-c2ccc(Cl)cc2)c(C#N)c(Br)c1C(F)(F)F		3.79 µM (active)
c1cc[c]([Sb]([c]2ccccc2)[c]2ccccc2)cc1		37.6 µM (active)
C[C@]12CC[C@@H](O)C[C@@H]1CC[C@@H]1[C@@H]2CC[C@]2(C)C(=O)CC[C@@H]12	inactive	
OC[P+](CO)(CO)CO		2.83 µM (active)
CCOP(=O)(OCC)OC(=CCl)c1ccc(Cl)cc1Cl	inactive	
CC(C)(C)c1cc([N+](=O)[O-])cc(C(C)(C)C)c1O	inactive	
COc1ccc(N)cc1	inactive	
CN(C)C(=S)S	inactive	
O=S1OC[C@@H]2[C@H](CO1)[C@]1(Cl)C(Cl)=C(Cl)[C@@]2(Cl)C1(Cl)Cl (some centres not stated)	inactive	
Cc1cc(Cl)ccc1O	inactive	
Oc1cccc(-c2ccccc2)c1	inactive	
Cc1cc(C)cc(C)c1	inactive	
COC(=O)Nc1cccc(OC(=O)Nc2cccc(C)c2)c1	inactive	
CC(C)(COCC1CO1)COCC1CO1 (configuration not stated)	inactive	
CCOP(=S)(OCC)O/N=C(\C#N)c1ccccc1	inactive	
CCC[CH2][Sn]([Cl])([Cl])[CH2]CCC	inactive	
O=[N+]([O-])c1ccc(Nc2ccccc2)cc1	inactive	
OC(Cc1ccccc1Cl)(Cn1[nH]cnc1=S)C1(Cl)CC1 (configuration not stated)	inactive	
Oc1c(Br)cc(Br)cc1Br		93.6 µM (active)
CCCCCCCCCCCCN(C)C	inactive	
Cc1cc(Cl)ccc1N	inactive	
